# Legend:
# Experiment in all cases: DAPPL (digital affinity profiling via proximity ligation, sequencing); 10 mM Tris-HCl pH 7.5, 50 mM NaCl, 1 mM DTT, 4% glycerol, room temperature, 30 min; GST-TFs on glutathione beads, 16-mer random dsDNA library, 0.1% formaldehyde crosslink after washing; high values mean tight binding
# Conditions in all cases: protein: recombinant; tags: N-terminal GST; dsDNA, one strand shown
# FLI1 = target: T1, FLI1 (Homo sapiens, UniProt Q01543 1-452)
# T1 sequence: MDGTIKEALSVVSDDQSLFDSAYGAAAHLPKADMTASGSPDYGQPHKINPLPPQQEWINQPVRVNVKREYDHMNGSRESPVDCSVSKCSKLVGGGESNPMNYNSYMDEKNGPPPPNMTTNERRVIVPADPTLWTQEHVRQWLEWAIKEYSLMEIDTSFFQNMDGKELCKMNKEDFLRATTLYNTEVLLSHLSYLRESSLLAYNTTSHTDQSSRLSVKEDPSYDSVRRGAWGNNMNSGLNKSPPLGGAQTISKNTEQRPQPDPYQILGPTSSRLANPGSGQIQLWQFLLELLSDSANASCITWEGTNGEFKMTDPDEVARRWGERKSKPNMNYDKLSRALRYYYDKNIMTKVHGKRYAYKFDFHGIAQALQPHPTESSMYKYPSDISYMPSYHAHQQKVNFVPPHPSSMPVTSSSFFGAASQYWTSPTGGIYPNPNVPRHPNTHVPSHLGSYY
# Summary of the method: (§1)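 Yeast served to express human transcription factors as GST fusions, which were then captured on glutathione beads and labelled with DNA barcodes. Pooled with a tag-only sample, they were incubated with 200 nmole of a 16-mer random double-stranded DNA library for 30 min at room temperature in Tris/NaCl/DTT/glycerol buffer, washed, crosslinked with 0.1% formaldehyde, ligated by proximity, amplified by PCR and sequenced. Dividing each hexamer's read frequency for a factor by its frequency for the tag-only sample gives the binding signal.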
# ELK1 = target: T2, ELK1 (Homo sapiens, UniProt P19419 1-428)
# T2 sequence: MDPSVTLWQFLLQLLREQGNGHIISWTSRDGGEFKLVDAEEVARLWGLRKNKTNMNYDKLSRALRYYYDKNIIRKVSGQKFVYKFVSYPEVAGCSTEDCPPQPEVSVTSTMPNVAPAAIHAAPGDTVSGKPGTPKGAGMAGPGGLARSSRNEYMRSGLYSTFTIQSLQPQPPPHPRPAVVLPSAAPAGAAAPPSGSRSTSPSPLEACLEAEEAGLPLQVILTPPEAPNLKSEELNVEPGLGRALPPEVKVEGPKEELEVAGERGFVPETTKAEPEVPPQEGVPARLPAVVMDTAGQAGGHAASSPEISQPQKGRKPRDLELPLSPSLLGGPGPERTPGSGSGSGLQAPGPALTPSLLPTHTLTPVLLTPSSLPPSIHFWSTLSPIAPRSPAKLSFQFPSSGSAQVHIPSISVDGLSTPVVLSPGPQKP
# Summary of the method: as §1
# GABPA = target: T3, GABPA (Homo sapiens, UniProt Q06546 1-454)
# T3 sequence: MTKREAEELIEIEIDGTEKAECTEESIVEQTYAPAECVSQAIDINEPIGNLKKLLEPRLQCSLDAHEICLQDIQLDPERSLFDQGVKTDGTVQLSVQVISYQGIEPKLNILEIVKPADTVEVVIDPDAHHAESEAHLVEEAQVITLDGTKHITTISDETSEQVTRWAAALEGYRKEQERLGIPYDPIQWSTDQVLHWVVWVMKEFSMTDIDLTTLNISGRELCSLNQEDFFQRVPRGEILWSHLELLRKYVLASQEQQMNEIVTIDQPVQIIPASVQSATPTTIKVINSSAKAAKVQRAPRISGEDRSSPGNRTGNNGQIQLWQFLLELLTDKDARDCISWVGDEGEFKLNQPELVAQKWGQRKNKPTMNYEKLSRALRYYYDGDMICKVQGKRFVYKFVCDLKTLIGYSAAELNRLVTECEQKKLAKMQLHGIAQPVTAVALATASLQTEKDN
# Summary of the method: as §1
# ERG = target: T4, ERG (Homo sapiens, UniProt P11308 1-479)
# T4 sequence: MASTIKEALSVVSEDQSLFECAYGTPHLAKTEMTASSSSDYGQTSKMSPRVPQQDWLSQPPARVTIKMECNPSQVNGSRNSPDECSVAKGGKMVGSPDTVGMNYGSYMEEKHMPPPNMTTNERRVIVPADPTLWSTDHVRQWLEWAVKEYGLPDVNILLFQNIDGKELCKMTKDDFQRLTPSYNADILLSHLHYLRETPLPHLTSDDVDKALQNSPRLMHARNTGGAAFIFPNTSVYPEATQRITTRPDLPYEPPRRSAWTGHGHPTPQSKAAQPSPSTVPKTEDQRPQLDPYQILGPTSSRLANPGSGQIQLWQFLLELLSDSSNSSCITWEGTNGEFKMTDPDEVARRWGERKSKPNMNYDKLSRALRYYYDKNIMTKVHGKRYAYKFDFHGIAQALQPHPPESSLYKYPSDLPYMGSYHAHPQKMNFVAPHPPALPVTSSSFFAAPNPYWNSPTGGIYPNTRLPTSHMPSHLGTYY
# Summary of the method: as §1
# EHF = target: T5, EHF (Homo sapiens, UniProt Q9NZC4 1-300)
# T5 sequence: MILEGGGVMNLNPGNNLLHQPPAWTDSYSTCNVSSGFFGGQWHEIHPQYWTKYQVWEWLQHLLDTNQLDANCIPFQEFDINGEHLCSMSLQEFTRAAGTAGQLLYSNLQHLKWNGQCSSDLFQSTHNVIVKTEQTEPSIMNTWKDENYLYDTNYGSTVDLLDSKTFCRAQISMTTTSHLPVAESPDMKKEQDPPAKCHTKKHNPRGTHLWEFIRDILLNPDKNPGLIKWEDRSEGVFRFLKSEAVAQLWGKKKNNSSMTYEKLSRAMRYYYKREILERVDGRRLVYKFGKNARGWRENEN
# Summary of the method: as §1
# SPI1 = SPI1 (Homo sapiens, UniProt P17947 1-270)
# Summary of the method: as §1
# SPIB = SPIB (Homo sapiens, UniProt Q01892 1-262)
# Sequence of SPIB (Q01892 whole entry): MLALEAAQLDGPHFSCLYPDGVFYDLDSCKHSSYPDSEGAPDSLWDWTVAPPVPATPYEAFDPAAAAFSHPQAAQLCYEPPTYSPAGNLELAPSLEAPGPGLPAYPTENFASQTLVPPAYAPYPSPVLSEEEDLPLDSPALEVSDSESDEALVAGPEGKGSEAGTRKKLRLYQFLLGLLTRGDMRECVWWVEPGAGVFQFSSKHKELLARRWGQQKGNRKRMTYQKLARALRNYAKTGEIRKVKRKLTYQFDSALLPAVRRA
# Summary of the method: as §1
# ELK3 = target: T6, ELK3 (Homo sapiens, UniProt P41970 1-407)
# T6 sequence: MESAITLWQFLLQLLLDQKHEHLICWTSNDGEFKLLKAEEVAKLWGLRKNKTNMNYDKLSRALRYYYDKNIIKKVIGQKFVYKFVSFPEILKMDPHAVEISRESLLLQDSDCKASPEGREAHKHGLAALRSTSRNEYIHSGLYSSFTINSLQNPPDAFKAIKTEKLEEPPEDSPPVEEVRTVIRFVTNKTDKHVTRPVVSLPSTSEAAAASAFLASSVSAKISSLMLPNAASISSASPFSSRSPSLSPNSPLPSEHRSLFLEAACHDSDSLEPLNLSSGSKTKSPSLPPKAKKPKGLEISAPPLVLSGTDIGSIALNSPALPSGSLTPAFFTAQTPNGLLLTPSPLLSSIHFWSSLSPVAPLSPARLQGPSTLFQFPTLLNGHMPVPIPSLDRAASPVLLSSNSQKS
# Summary of the method: as §1
# ELF1 = ELF1 (Homo sapiens, UniProt P32519 1-619)
# Sequence of ELF1 (P32519 whole entry): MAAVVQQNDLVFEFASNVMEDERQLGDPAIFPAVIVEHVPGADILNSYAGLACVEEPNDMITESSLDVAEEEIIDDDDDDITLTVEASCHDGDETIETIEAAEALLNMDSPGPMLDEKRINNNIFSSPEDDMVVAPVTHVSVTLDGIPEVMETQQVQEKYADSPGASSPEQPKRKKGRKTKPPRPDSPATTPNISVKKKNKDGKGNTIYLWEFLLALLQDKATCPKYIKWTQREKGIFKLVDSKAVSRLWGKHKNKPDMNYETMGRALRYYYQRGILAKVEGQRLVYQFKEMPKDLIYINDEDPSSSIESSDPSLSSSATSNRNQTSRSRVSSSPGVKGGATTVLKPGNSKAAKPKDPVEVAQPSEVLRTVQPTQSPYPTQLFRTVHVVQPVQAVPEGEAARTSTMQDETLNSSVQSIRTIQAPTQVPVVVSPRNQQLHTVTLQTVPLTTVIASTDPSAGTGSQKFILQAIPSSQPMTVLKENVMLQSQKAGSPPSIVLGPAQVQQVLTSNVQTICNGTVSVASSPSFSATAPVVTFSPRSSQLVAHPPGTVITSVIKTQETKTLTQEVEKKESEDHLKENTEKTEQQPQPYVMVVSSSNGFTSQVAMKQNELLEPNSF
# Summary of the method: as §1
Sequence,binding signal (FLI1),binding signal (ELK1),binding signal (GABPA),binding signal (ERG),binding signal (EHF),binding signal (SPI1),binding signal (SPIB),binding signal (ELK3),binding signal (ELF1)
AGGTTT,"1.02 fold enrichment (6-mer frequency, TF over GST control)","1.04 fold enrichment (6-mer frequency, TF over GST control)","1.08 fold enrichment (6-mer frequency, TF over GST control)","1.06 fold enrichment (6-mer frequency, TF over GST control)","1.07 fold enrichment (6-mer frequency, TF over GST control)","1.06 fold enrichment (6-mer frequency, TF over GST control)","1.04 fold enrichment (6-mer frequency, TF over GST control)","1.13 fold enrichment (6-mer frequency, TF over GST control)",
AGATAA,"1.09 fold enrichment (6-mer frequency, TF over GST control)","1.07 fold enrichment (6-mer frequency, TF over GST control)","1.09 fold enrichment (6-mer frequency, TF over GST control)",,"1.03 fold enrichment (6-mer frequency, TF over GST control)","1.01 fold enrichment (6-mer frequency, TF over GST control)","1.12 fold enrichment (6-mer frequency, TF over GST control)",,"1.01 fold enrichment (6-mer frequency, TF over GST control)"
TAACGA,"1.09 fold enrichment (6-mer frequency, TF over GST control)","1.04 fold enrichment (6-mer frequency, TF over GST control)","1.07 fold enrichment (6-mer frequency, TF over GST control)","1.08 fold enrichment (6-mer frequency, TF over GST control)",,"1.06 fold enrichment (6-mer frequency, TF over GST control)","1.1 fold enrichment (6-mer frequency, TF over GST control)","1.03 fold enrichment (6-mer frequency, TF over GST control)","1.03 fold enrichment (6-mer frequency, TF over GST control)"
AACCCA,"1.05 fold enrichment (6-mer frequency, TF over GST control)","1.03 fold enrichment (6-mer frequency, TF over GST control)","1.02 fold enrichment (6-mer frequency, TF over GST control)","1.06 fold enrichment (6-mer frequency, TF over GST control)",,"1 fold enrichment (6-mer frequency, TF over GST control)","1 fold enrichment (6-mer frequency, TF over GST control)","1.1 fold enrichment (6-mer frequency, TF over GST control)","1.06 fold enrichment (6-mer frequency, TF over GST control)"
AAAAGT,"1.02 fold enrichment (6-mer frequency, TF over GST control)","1.1 fold enrichment (6-mer frequency, TF over GST control)","1.08 fold enrichment (6-mer frequency, TF over GST control)",,"1.1 fold enrichment (6-mer frequency, TF over GST control)","1.06 fold enrichment (6-mer frequency, TF over GST control)","1.12 fold enrichment (6-mer frequency, TF over GST control)","1.06 fold enrichment (6-mer frequency, TF over GST control)","1.01 fold enrichment (6-mer frequency, TF over GST control)"
GTCCAT,"1.22 fold enrichment (6-mer frequency, TF over GST control)","1.07 fold enrichment (6-mer frequency, TF over GST control)",,"1.14 fold enrichment (6-mer frequency, TF over GST control)","1.13 fold enrichment (6-mer frequency, TF over GST control)","1.08 fold enrichment (6-mer frequency, TF over GST control)","1.07 fold enrichment (6-mer frequency, TF over GST control)","1.2 fold enrichment (6-mer frequency, TF over GST control)","1.1 fold enrichment (6-mer frequency, TF over GST control)"

# Source: paper PMC7862700, “An all-to-all approach to the identification of sequence-specific readers for epigenetic DNA modifications on cytosine”
